Data as given in PubChem BioAssay (Tox21).
Inconclusive results are not listed. Active and inactive are the calls of the source. Unless noted, the call rests on the fitted dose curve; in most records, active means well fitted curve in the direction sought with a large enough effect in the repeat runs; inconclusive means weak or mixed curves; inactive means no such curve, though single readings can be large; an effect the other way counts as inactive or inconclusive.

Assays:
[1] = qHTS assay to identify small molecule antagonists of the retinoid-related orphan receptor gamma (ROR-gamma) signaling pathway - cell viability counter screen (AID 1159520); further: on the % scale 0 is the no-effect control and ±100 the full control effect; nearly all actives have a fitted effect of over 50% in size
Outline: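 Tet-on ROR gamma CHO cells were given compounds for 2 hr, then doxycycline hyclate at 1 uM final, and incubated 16 hr at 37 C. Viability was measured as ATP content by CellTiter-Glo luminescence.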

[2] = target: Nuclear receptor ROR-gamma (Homo sapiens) (UniProt P51449); assay: qHTS assay to identify small molecule antagonists of the retinoid-related orphan receptor gamma (ROR-gamma) signaling pathway (AID 1159521; further: nearly all actives have a fitted effect of over 50% in size; further: potency means the concentration at half of the fitted maximal effect;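 on activity change, negative = inhibition: CHO cells with doxycycline inducible ROR-gamma driving an RORE luciferase reporter; top concentration of the series differs between compounds; on the % scale 0 is the no-effect control and ±100 the full control effect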)
Outline: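 Readout: ONE-Glo luciferase luminescence, 30 min at room temperature. System: Tet-on RORγ CHO, RORE-LUC. Sequence: compound 2 h, doxycycline 1 uM final, 16 h at 37 C.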

[3] = qHTS assay to identify small molecule agonists of the AP-1 signaling pathway - cell viability counter screen (AID 1159525; calls by dose curve; further: nearly all actives have a fitted effect of over 55% in size)
Outline: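 Same-well cytotoxicity counter screen of the Tox21 10K library in ME-180 cells. The readout is ATP-dependent luminescence after 5 h compound treatment. Data are normalised to DMSO and tetra n-octyl ammonium bromide controls.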

[4] = qHTS assay to identify small molecule agonists of the AP-1 signaling pathway (AID 1159526; calls by dose curve; further: on the % scale 0 is the no-effect control and ±100 the full control effect)
[5] = target: Retinoic acid receptor RXR-alpha (Homo sapiens) (UniProt P19793); assay: qHTS assay to identify small molecule agonists of the RXR signaling pathway (AID 1159527; calls by dose curve; further: nearly all actives have a fitted effect of over 35% in size; further: potency means the concentration at half of the fitted maximal effect)
Outline: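 Reporter activation is measured as beta-lactamase activity via FRET substrate cleavage (emission 460/530 nm) in HEK 293T cells expressing an RXR-alpha-driven bla construct, following 16 hr compound exposure at 37 C.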

[6] = qHTS assay to identify small molecule agonists of the RXR signaling pathway - cell viability counter screen (AID 1159529); further: series mostly up to about 77 µM; on the % scale 0 is the no-effect control and ±100 the full control effect; nearly all actives have a fitted effect of over 50% in size
Outline: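 Tox21 10K compounds were tested for cytotoxicity against GeneBLAzer RXR-alpha HEK 293T cells grown in 2% charcoal-stripped FBS. Exposure lasted 16 hr at 37 C, 5% CO2; viability read by CellTiter-Glo luminescence.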

[7] = qHTS assay to identify small molecule antagonists of the retinoid acid receptor (RAR) signaling pathway - cell viability counter screen (AID 1159551); further: on the % scale 0 is the no-effect control and ±100 the full control effect; nearly all actives have a fitted effect of over 35% in size
Outline: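 C3RL4 RARE-luciferase line; cpds + retinol 1 uM final, 6 h, 37 C/5% CO2; CellTiter-Glo ATP luminescence, 30 min RT.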

[8] = qHTS assay to identify small molecule antagonists of the estrogen related receptor (ERR) signaling pathway from Tox21 library - cell viability counter screen (AID 1224834); further: on the % scale 0 is the no-effect control and ±100 the full control effect; nearly all actives have a fitted effect of over 30% in size
Outline: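 Multiplexed viability counter screen in ERR cells: 17.5 h compound exposure at 37 C, CellTiter-Fluor added, 30 min at 37 C/5% CO2, fluorescence read.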

[9] = target: Luciferin 4-monooxygenase (Photinus pyralis) (UniProt P08659); assay: qHTS assay to identify small molecule inhibitors of firefly luciferase (AID 1224835); further: nearly all actives have a fitted effect of over 25% in size; further: potency means the concentration at half of the fitted maximal effect
Outline: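 Biochemical qHTS: compounds run as interplate titrations against purified firefly enzyme, with D-luciferin and ATP each at its KM concentration. Light output recorded by CCD imaging.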

[10] = qHTS assay to identify small molecule agonists of the constitutive androstane receptor (CAR) signaling pathway - cell viability counter screen (AID 1224836); further: series mostly up to about 92 µM; on the % scale 0 is the no-effect control and ±100 the full control effect; nearly all actives have a fitted effect of over 45% in size
Outline: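 Fluorescence from CellTiter-Fluor indicates live cells after 23 h exposure. The human hepatoma line expresses hCAR and a CYP2B6-2.2kb reporter. Incubation medium contains 0.75 uM PK11195 (final).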

[11] = qHTS assay to identify small molecule antagonists of the constitutive androstane receptor (CAR) signaling pathway - cell viability counter screen (AID 1224837); further: series mostly up to about 92 µM; on the % scale 0 is the no-effect control and ±100 the full control effect; nearly all actives have a fitted effect of over 45% in size
Outline: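 Read-out: CellTiter-Fluor fluorescence after 23 hr at 37 C/5% CO2. Cells: HepG2 double-stable for hCAR and CYP2B6-2.2kb. Compounds tested at 15 concentrations in the presence of CITCO, final concentration 50 nM.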

[12] = qHTS assay to identify small molecule antagonists of the retinoic acid receptor (RAR) signaling pathway (AID 1159552; further: on the % scale 0 is the no-effect control and ±100 the full control effect; nearly all actives have a fitted effect of over 50% in size)
Outline: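 Overnight-plated C3RL4 reporter cells get compound, then retinol to 1 uM final; plates sit 6 hr at 37 C, 5% CO2. A luciferase reagent is added and light output recorded after 30 min at room temperature.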

[13] = qHTS assay to identify small molecule antagonists of the estrogen related receptor (ERR) signaling pathway - cell viability counter screen (AID 1224818); further: series mostly up to about 46 µM; on the % scale 0 is the no-effect control and ±100 the full control effect
Outline: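 Fluorescence from CellTiter-Fluor, read 30 min after reagent addition at 37 C, measured viability of ERR cells exposed to compounds for 17.5 h. Cells had settled 6 h before dosing.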

[14] = qHTS assay to identify small molecule antagonists of the estrogen related receptor signaling pathway with the pleiotropic PPARgamma coactivator (PGC) cell viability counter screen (AID 1224822; further: series mostly up to about 46 µM; on the % scale 0 is the no-effect control and ±100 the full control effect)
Outline: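 Fluorescence read-out of CellTiter-Fluor after 30 min at 37 C; PGC/ERR cells, 2,000 per well, had been exposed to DMSO-dissolved compounds for 17.5 h following a 6 h pre-incubation.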

[15] = qHTS assay to identify small molecule antagonists of the vitamin D receptor (VDR) signaling pathway - cell viability counter screen (AID 743225)
Outline: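 Cytotoxicity toward the VDR-bla HEK 293T line was scored by ATP-based CellTiter-Glo luminescence, read in the wells already used for the beta-lactamase readout after 16 h compound treatment under 3 nM 1-alpha,25-dihydroxyvitamin D3 stimulation.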

Chain of Luciferin 4-monooxygenase (Photinus pyralis) (P08659 whole entry, looked up): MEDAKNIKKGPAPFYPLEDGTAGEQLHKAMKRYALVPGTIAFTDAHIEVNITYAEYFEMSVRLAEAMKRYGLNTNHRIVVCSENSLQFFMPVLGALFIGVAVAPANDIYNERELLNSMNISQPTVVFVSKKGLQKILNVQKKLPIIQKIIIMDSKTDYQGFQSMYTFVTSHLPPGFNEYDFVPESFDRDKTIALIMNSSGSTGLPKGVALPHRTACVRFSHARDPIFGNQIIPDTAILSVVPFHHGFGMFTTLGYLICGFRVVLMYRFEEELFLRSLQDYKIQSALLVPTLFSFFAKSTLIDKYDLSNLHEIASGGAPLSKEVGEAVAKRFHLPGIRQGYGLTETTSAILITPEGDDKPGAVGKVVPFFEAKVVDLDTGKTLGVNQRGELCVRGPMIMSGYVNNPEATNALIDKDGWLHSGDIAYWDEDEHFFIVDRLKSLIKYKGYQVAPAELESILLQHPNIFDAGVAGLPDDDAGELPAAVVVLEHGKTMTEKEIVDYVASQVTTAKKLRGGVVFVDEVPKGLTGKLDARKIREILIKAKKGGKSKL
Chain of Retinoic acid receptor RXR-alpha (Homo sapiens) (P19793 whole entry, looked up): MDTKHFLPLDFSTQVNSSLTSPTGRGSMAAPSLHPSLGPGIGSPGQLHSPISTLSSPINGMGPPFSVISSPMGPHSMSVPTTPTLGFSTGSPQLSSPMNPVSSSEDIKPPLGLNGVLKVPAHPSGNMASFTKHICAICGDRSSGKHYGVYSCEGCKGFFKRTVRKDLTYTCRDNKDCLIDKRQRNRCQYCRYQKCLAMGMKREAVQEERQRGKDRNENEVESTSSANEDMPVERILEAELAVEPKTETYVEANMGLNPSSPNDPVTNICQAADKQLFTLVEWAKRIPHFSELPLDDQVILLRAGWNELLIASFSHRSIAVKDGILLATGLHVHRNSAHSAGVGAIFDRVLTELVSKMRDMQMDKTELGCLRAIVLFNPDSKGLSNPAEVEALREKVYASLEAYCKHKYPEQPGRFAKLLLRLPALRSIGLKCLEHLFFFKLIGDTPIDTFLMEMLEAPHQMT

CCCC(C)C=O (stereo unspecified)
inactive: Potency [1] | Potency [2] | Potency [3] | Potency [4] | Potency [5] | Potency [6] | Potency [7] | Potency [8] | Potency [9] | Potency [10]

CC(C)(C)C1=CC(=O)C(C(C)(C)C)=CC1=O
inactive: Potency [1] | Potency [3] | Potency [4] | Potency [7] | Potency [8] | Potency [9] | Potency [10] | Potency [11]
active: Potency [2] 10.6 µM

Cc1ccc2sc3cccc(C)c3c2c1
inactive: Potency [1] | Potency [2] | Potency [3] | Potency [4] | Potency [5] | Potency [8] | Potency [9] | Potency [10] | Potency [11]

CCCCCCCCCCCCS(=O)(=O)Cl
inactive: activity, negative = cytotoxicity [1] -7.74% [at 19 µM] | activity change, negative = inhibition [2] 0.574% [at 19 µM] | viability change, negative = cytotoxic [3] -17.5% [at 15.8 µM] | activation [4] -7.42% [at 15.8 µM] | activation [5] -13.1% [at 15.8 µM] | activity change, negative = cytotoxicity [7] 0.197% [at 19 µM] | activity, negative = inhibition [12] -0.011% [at 19 µM] | viability change, negative = cytotoxic [8] -1.38% [at 19 µM] | activity change, negative = inhibition [9] -13.9% [at 23.6 µM] | viability change, negative = cytotoxic [10] 14.3% [at 19 µM] | activity change, negative = cytotoxicity [11] -7.2% [at 19 µM]

CC(C)=CCC[C@H](C)CC=O
inactive: Potency [1] | Potency [2] | Potency [3] | Potency [4] | Potency [5] | Potency [6] | Potency [7] | Potency [8] | Potency [9] | Potency [10] | Potency [11]

Nc1cc([N+](=O)[O-])ccc1Cl
inactive: Potency [1] | Potency [2] | Potency [3] | Potency [4] | Potency [5] | Potency [6] | Potency [8] | Potency [9] | Potency [10] | Potency [11]

Cc1cccc(C)c1C
inactive: Potency [1] | Potency [2] | Potency [3] | Potency [4] | Potency [5] | Potency [7] | Potency [8] | Potency [9] | Potency [10]

Cc1ccc(N=Nc2c(O)ccc3ccccc23)c(C)c1
active: Potency [9] 13.8 µM
inactive: Potency [1] | Potency [2] | Potency [3] | Potency [4] | Potency [6] | Potency [7] | Potency [12] | Potency [10]

CC(CC(C)(C)C)CC(C)(C)CC(C)(C)C (stereo unspecified)
inactive: Potency [1] | Potency [2] | Potency [3] | Potency [4] | Potency [6] | Potency [7] | Potency [8] | Potency [9] | Potency [10] | Potency [11]

ClC(c1ccccc1)(c1ccccc1)c1ccccc1
inactive: Potency [1] | Potency [2] | Potency [3] | Potency [4] | Potency [6] | Potency [7] | Potency [12] | Potency [9] | Potency [10] | Potency [11]

C=Cc1ccncc1
inactive: Potency [1] | Potency [2] | Potency [3] | Potency [4] | Potency [5] | Potency [6] | Potency [8] | Potency [10] | Potency [11]

C/C(=N\[Si](C)(C)C)O[Si](C)(C)C
inactive: Potency [1] | Potency [2] | Potency [3] | Potency [4] | Potency [5] | Potency [6] | Potency [7] | Potency [8] | Potency [9] | Potency [10] | Potency [11]

Nc1cc([N+](=O)[O-])cc(Cl)c1O
inactive: Potency [1] | Potency [2] | Potency [3] | Potency [4] | Potency [5] | Potency [6] | Potency [7] | Potency [12] | Potency [9] | Potency [10]

C/C(=C\c1ccc(C(=O)O)cc1)c1ccc2c(c1)C(C)(C)CCC2(C)C
inactive: Potency [1] | Potency [2] | Potency [3] | Potency [4] | Potency [6] | Potency [7] | Potency [13] | Potency [14] | Potency [8] | Potency [10] | Potency [11]
active: Potency [5] 952 nM

O=C1OCc2ccccc21
inactive: Potency [1] | Potency [2] | Potency [3] | Potency [4] | Potency [5] | Potency [7] | Potency [8] | Potency [9] | Potency [10]

CCOc1nc(F)cc2nc(S(=O)(=O)Nc3c(Cl)cccc3C(=O)OC)nn12
inactive: Potency [1] | Potency [2] | Potency [3] | Potency [4] | Potency [5] | Potency [7] | Potency [12] | Potency [8] | Potency [10] | Potency [11]

C=C(C)C1CCC(C)CC1O (stereo unspecified)
inactive: Potency [1] | Potency [2] | Potency [3] | Potency [4] | Potency [5] | Potency [7] | Potency [8] | Potency [9] | Potency [10]

CC(C=O)c1ccccc1 (stereo unspecified)
inactive: Potency [1] | Potency [2] | Potency [3] | Potency [4] | Potency [5] | Potency [7] | Potency [8] | Potency [9] | Potency [10] | Potency [11]

O=C1c2ccccc2C(=O)c2c(Cl)cccc21
inactive: Potency [1] | Potency [2] | Potency [3] | Potency [4] | Potency [5] | Potency [7] | Potency [8] | Potency [9] | Potency [10] | Potency [11]

COc1c(Br)cc(Br)c(C)c1Br
inactive: Potency [15] | Potency [1] | Potency [2] | Potency [3] | Potency [4] | Potency [5] | Potency [6] | Potency [8] | Potency [9] | Potency [10] | Potency [11]

C=CC(C)(C)O
inactive: Potency [1] | Potency [2] | Potency [3] | Potency [4] | Potency [5] | Potency [6] | Potency [7] | Potency [8] | Potency [9] | Potency [10] | Potency [11]

CC1CCC(C(C)(C)O)CC1 (stereo unspecified)
inactive: Potency [1] | Potency [2] | Potency [3] | Potency [4] | Potency [5] | Potency [6] | Potency [7] | Potency [8] | Potency [9] | Potency [10] | Potency [11]
